High-throughput results: PubChem, several laboratories
The entries come from a sample that favours hits as a whole.
GC-A act: GC-A (human) enzyme activation. P16066. HEK293 GC-A cells, cGMP TR-FRET, EC30 ANP; 0% at EC30 ANP, 100% saturating ANP. activation, % at 10 µM. 0.14% of 370,000 active; in the data active means activation above about 40%
HDAC3 inh: blocks human histone deacetylase 3 | AID 2718 | O15379 | recombinant HDAC3, fluorogenic peptide/trypsin coupled, fluorescence | 0.15% of 320,000 active | inhibition, % at 8.3 µM; in the data active means inhibition above about 26%, passing the limit was not always enough; inconclusive means no clear call, values can overlap the other calls
ALR inh: blocks human ALR sulfhydryl oxidase activity; P55789; 3.8% of 290,000 active; purified ALR, DTT oxidation, H2O2 HRP-luminol luminescence; inhibition, % (no concentration beside the values);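 active means mean replicate inhibition above about 79%, with every replicate also reaching it, limit read from the data; inconclusive means only one of the two criteria met; inactive means mean below limit and not every replicate reaching it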
Target sequence (P55789 whole entry, looked up): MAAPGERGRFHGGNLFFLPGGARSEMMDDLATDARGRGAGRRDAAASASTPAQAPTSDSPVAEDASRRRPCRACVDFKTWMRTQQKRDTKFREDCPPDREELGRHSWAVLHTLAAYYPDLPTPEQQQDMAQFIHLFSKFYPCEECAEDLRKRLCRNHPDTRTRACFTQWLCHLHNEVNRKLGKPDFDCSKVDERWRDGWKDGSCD
GC-B act: GC-B (human) receptor activation; P20594; HEK293-GC-B cells, CNP EC30, cGMP TR-FRET; 0% at EC30 CNP, 100% saturating CNP; activation, % at 10 µM; 0.11% of 370,000 active;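 active means activation at 10 µM reaching about 35% in either raw or pattern-adjusted values, limit read from the data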
Active calls of the source: *; ? = inconclusive; . = no result given.

SMILES	GC-A act	HDAC3 inh	ALR inh	GC-B act
CC[n+]1c(-c2ccc(C)cc2)csc1Nc1c(C)n(C)n(-c2ccccc2)c1=O	3	.	.	4
COC(=O)c1ccccc1NC(=O)CN1CCN(Cc2ccccc2)CC1	3	1	19	-1
O=c1c(C(c2ccc(Br)cc2)c2c(O)nc3n(c2=O)CCS3)c(O)nc2n1CCS2	-1	4	52	4
COc1ccc(NC(=O)CSc2nn3c(=O)c(C)nnc3s2)cc1	3	0	65	1
COC(=O)[C@]12C[C@H](CC(=O)NCc3ccc(C)o3)C(=O)N(Cc3ccco3)C1=C[C@H](C(C)(C)C)O[C@@H]2C	-19	.	.	-20
CCOC(=O)C1=CCC(c2ccccc2)N(S(C)(=O)=O)C1 (centres undefined)	2	.	.	-2
COc1ccc(NC(=O)CSCc2ccc(C#N)cc2)c(OC)c1	-1	3	98*	-6
O=C(C(Cc1ccccc1)NS(=O)(=O)c1cccc2cccnc12)N1CCc2ccccc21 (centres undefined)	-19	3	88*	-12
COc1ccc(C(=O)/C=C(\Nc2ccc(F)cc2)c2ccc(OC)cc2OC)c(OC)c1	0	.	.	-2
Cc1cccc(Cc2c(C)nc3nc(SCC(=O)NCc4ccco4)nn3c2C)c1	-1	-1	77*	-3
CN1CCN(c2ncnc3c2ncn3[C@H]2CN(Cc3ccc(-c4ccccc4)cc3)C[C@@H](CO)O2)CC1	2	.	.	-3
C=CCc1c(O)nc(SCC(=O)c2ccccc2)[nH]c1=O	2	37*	99*	-6
Cc1ccc(CN2CCN(/N=C/c3ccc(C(=O)O)cc3)CC2)cc1	1	1	1	3
Oc1ccc(/C=N/NC(=S)NCc2ccco2)cc1	0	2	99*	-2
CCN(C(=O)CSc1nnc(-c2ccc3c(c2)OCO3)o1)C1CCS(=O)(=O)C1 (centres undefined)	-3	-2	.	1
O=C(NCC(c1ccco1)N1CCc2ccccc21)c1c(F)cccc1F (centres undefined)	-1	-2	29	-2
CCOC(=O)CSc1ncnc2c1sc1nc(N3CCOCC3)c3c(c12)CCCC3	30	-18	-15	36*
O=C(N/N=C/c1ccccn1)c1ccc(N/N=C/c2ccccn2)cc1	1	-1	99*	1
O=C(CCNS(=O)(=O)c1ccccc1C(F)(F)F)N1CCN(c2ccccc2O)CC1	-2	4	99*	-1
O=C(CSc1nnc(-c2ccco2)o1)c1ccccc1	1	?	99*	3
O=C1ON=C(c2ccccc2)/C1=C/c1ccc(O)cc1	35	4	87*	11
N#CC1=C(N)NC(SCc2ccc(Br)cc2)=C(C#N)C12CCCCC2	-3	?	-20	5
Cc1ccc(NC(=O)CSC2=C(C#N)C(c3ccco3)C3=C(CC(C)(C)CC3=O)N2)cc1 (centres undefined)	-4	9	98*	1
COc1ccccc1C1Nc2ccccc2NC2=C1C(=O)CC(C)(C)C2 (centres undefined)	-3	8	99*	-3
Cc1ccc(S(=O)(=O)NNc2ccccc2)c(C)c1	-2	3	100*	2
SMILES	GC-A act	HDAC3 inh	ALR inh	GC-B act
Cc1ccccc1CS(=O)(=O)Cc1ccc(C(=O)Nc2ccc(F)cc2)o1	-2	.	.	5
COc1cc(/C=N/NC(=O)C2COc3ccccc3O2)ccc1O (centres undefined)	-3	1	99*	0
Cc1ccccc1CSCC(=O)Nc1c(C)n(C)n(-c2ccccc2)c1=O	3	-10	98*	4
CC(=O)Nc1ccc(SCC(=O)N(C)C2CCS(=O)(=O)C2)cc1 (centres undefined)	-3	-6	98*	-2
NC(=O)CSc1ncc(-c2ccccc2)[nH]1	4	1	18	2
O=c1c(-c2ccc(O)cc2O)coc2cc(O)cc(O)c12	1	2	81*	1
CC(C)(C)C(=O)N1CCc2cc(-c3csc(N)n3)ccc21	4	-2	99*	-1
C/C(=N\NC(=O)Cc1ccc(Cl)cc1)c1ccc(F)cc1	3	5	-16	-4
COCCC(=O)N1CCC(Oc2ccc(C(=O)NCCn3cccn3)cc2)CC1	-1	6	-21	-1
CCOc1ccc(N2C(=O)CSC2c2ccncc2)cc1 (centres undefined)	3	3	100*	-2
CC(=O)Nc1cccc(-c2nn[nH]n2)c1	4	-1	.	7
CCCc1cc(=O)[nH]c(Nc2ccc(N3CCCCC3)cc2)n1	3	0	98*	-5
CCc1nn(CC(=O)NCCCN2CCc3ccccc3C2)c(=O)c2cc3sccc3n12	-4	17	95*	-4
O=C(OCC#CCSc1nnc(-c2cccc3ccccc23)o1)c1ccc(F)cc1F	-1	.	.	-2
O=C(CSc1nc2scc(-c3ccco3)c2c(=O)n1-c1ccccc1)NCC1CCCO1 (centres undefined)	10	5	96*	3
Cc1cccc(C(=O)Nc2nnc(-c3cccnc3)o2)c1	4	4	6	0
CN(CCC#N)C(=O)COC(=O)c1ccc(CNS(=O)(=O)c2ccc(F)c(Cl)c2)cc1	-2	9	-2	-1
O=C(Nc1cccc(-c2nn[nH]n2)c1)c1csc2c1CCCC2	.	.	99*	.
CCN(CC)c1ccc(/C=N/NC(=S)NCc2ccco2)cc1	2	10	99*	0
CCCC(=O)Nc1ccc(NC(=O)CCc2ccccc2)cn1	4	-3	-7	0
Oc1ccc(Br)cc1-c1ccn[nH]1	4	5	15	1
COc1ccc(N2CCN(C(=O)CCn3nnc4ccccc43)CC2)cc1	-11	-1	90*	-9
Nn1c(SCC(=O)Nc2ccc(N3CCOCC3)cc2)nnc1C1CC1	-1	-12	99*	1
COc1cccc(NC(=O)COc2ncnc3sc(C)c(C)c23)c1	0	-8	-7	-2
CC(/C=N/n1c(-c2ccc(C)cc2)n[nH]c1=S)=C\c1ccco1	1	2	97*	0
SMILES	GC-A act	HDAC3 inh	ALR inh	GC-B act
COc1ccc(S(=O)(=O)N2CCOCC2)cc1NC(=O)c1cc2c(s1)CCCC2	3	1	-3	5
CCOc1ccc(N(CC(=O)Nc2ccc(OC)cc2)C2=NC3CS(=O)(=O)CC3S2)cc1 (centres undefined)	3	.	99*	0
Cc1onc(-c2ccccc2)c1C(=O)NNC(=S)NC(=O)/C=C/c1ccccc1	-4	6	76*	-4
CCOC(=O)C(=NC(C)CC)NNc1ccc(Br)cc1 (centres undefined)	-1	7	99*	4
Cc1ccc(S(=O)(=O)Nc2ccc3cn[nH]c3c2)cc1C	-3	-11	1	3
C=C1[C@H]2O[C@H]2[C@@H](OC(C)=O)[C@@]2(C)[C@@H](OC(C)=O)C[C@@H](OC(C)=O)[C@@](C)(O)[C@@H]2[C@@H](OC(C)=O)[C@@]2(O)[C@@H](C)C(=O)O[C@H]2[C@H]1Cl	0	.	.	3
